From PubChem
Hits are enriched below; roughly 2.3% of the tested compounds scored in any of these assays.
Nrf2 block – Nrf2 qHTS screen for inhibitors; Potency, µM (top dose mostly 46 µM), for the others: at the highest dose activity change, negative = inhibition, hits mostly inhibitors; A549 ARE-Fluc reporter, luciferase luminescence, 18-24 h; 360,000 compounds, 2.1% hits; further: potency means the concentration at half of the fitted maximal effect; on the % scale 0 is the no-effect control and ±100 the full control effect; nearly all actives have a fitted effect of over 60% in size
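Nrf2 activity is the BugLite luminescence, read 15 min after reagent at room temperature, following CellTiter-Fluor cytotoxicity readout (30 min, 37C). Compound titrations were applied for 18-24 h to 5000 A549 ARE_Fluc cells/well in 5% FBS OPTI-MEM.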
Apoferritin bind – qHTS Assay for Identification of Novel General Anesthetics; Ferritin light chain (Equus caballus), P02791; Potency, µM (highest dose often 77.5 µM), without a hit: at the top dose activity change, negative = displacement, hits mostly inhibitors; apoferritin/1-aminoanthracene competitive binding, fluorescence; 350,000 compounds, 0.074% hits; further: potency means the concentration at half of the fitted maximal effect; on the % scale 0 is the no-effect control and ±100 the full control effect; nearly all actives have a fitted effect of over 20% in size
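In PBS, apoferritin at 10 uM is loaded with 1-AMA from a 50% saturated solution. After 10 min of compound exposure at ambient temperature, reduced 535 nm fluorescence indicates probe displacement.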
A549 tox-1 – Nrf2 qHTS screen for inhibitors: counterscreen for cytotoxicity. AID 504648, 2011. 390,000 compounds, 0.16% hits. Potency, µM (doses to about 46 µM), for the others: at the top dose activity change, negative = cytotoxicity, hits mostly inhibitors. A549 ARE-Fluc cells, CellTiter-Fluor viability, 18-24 h; further: potency means the concentration at half of the fitted maximal effect; on the % scale 0 is the no-effect control and ±100 the full control effect
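A549 ARE-Fluc cells in 5% FBS OPTI-MEM, 5000 cells/well, rested 2 h then exposed to compounds in concentration-response for 18-24 h at 37 °C. Viability by CellTiter-Fluor fluorescence (Ex 405/Em 525) after 30 min; luciferase luminescence (BugLite, 15 min, RT) read afterwards.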
Nrf2 activator – qHTS of Nrf2 Activators | AREc32 ARE-luciferase reporter (MCF7-derived line), luminescence, 24 h | Potency, µM (doses to about 46.1 µM), for the others: at the highest dose activation, most hits filed as activators | 410,000 compounds, 0.31% hits; further: potency means the concentration at half of the fitted maximal effect; % of control where 0% means no effect; nearly all actives have a fitted effect of over 65% in size
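Reporter line AREc32 (ARE-Fluc), seeded overnight in OPTI-MEM with 5% FBS; compound pin-transferred, 24 hr at 37 deg C, 5% CO2; luminescent read-out.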
mIDH1 inhibitor – qHTS for Inhibitors of mutant isocitrate dehydrogenase 1 (IDH1): qHTS | Isocitrate dehydrogenase [NADP] cytoplasmic (Homo sapiens), O75874 | IDH1-R132H enzyme, NADPH consumption, diaphorase/resazurin fluorescence | Potency, µM (series often up to 76.6 µM), inactives show at the top dose activity change, negative = inhibition, most hits filed as inhibitors | 390,000 compounds, 0.093% hits | AID 602179, 2012; further: potency means the concentration at half of the fitted maximal effect; on the % scale 0 is the no-effect control and ±100 the full control effect; nearly all actives have a fitted effect of over 65% in size
Target sequence (O75874 whole entry R132H, stated change not applied): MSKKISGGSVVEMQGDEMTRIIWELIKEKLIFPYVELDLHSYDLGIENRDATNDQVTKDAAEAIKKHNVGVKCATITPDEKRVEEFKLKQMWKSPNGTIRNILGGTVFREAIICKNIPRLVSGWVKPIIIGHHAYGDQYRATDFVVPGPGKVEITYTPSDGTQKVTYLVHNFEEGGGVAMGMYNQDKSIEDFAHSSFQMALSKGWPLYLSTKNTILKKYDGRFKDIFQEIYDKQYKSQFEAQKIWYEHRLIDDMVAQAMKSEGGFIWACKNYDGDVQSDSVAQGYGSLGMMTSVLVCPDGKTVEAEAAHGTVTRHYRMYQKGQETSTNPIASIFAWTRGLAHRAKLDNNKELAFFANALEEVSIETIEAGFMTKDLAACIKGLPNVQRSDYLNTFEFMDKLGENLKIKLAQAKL
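IDH1-R132H (0.5 ug/mL dispensed) in pH 7.5 Tris buffer was preincubated 30 min with compound, then given a substrate mix of 0.016 mM NADPH and 2 mM alpha-KG for 80 min at room temperature; remaining NADPH was read by diaphorase/resazurin fluorescence.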
Giardia kill – Small Molecules that selectively kill Giardia lamblia: qHTS; 340,000 compounds, 0.15% hits; Giardia lamblia trophozoite viability; AID 540267, 2011; activity change, % at 7.66 µM, hits read low; in the data active means activity change below about -80%; inconclusive means between about -30% and that limit;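 further: parasites exposed to compound for two days anaerobically before the ATP read; on the % scale 0 is the no-effect control and ±100 the full control effect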
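Anaerobic 48 hrs incubation at 37 deg C of 100 trophozoites/well with test compounds; ATPLite 1-Step luminescence, 15-30 min RT, reports cellular ATP as viability.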
FLuc enzyme inh – Nrf2 qHTS screen for inhibitors: Purified Fluc Biochemical Counterscreen for Hit Validation | 1,400 compounds, 4% hits | shares compounds with Nrf2 block | purified firefly luciferase, luminescence inhibition | Potency, µM (doses to about 57.5 µM), for the others: at the top dose activity change, negative = inhibition, hits mostly inhibitors; further: potency means the concentration at half of the fitted maximal effect; on the % scale 0 is the no-effect control and ±100 the full control effect; nearly all actives have a fitted effect of over 65% in size
A549 tox-2 – Nrf2 qHTS screen for inhibitors: A549 ARE-Fluc Cytotoxicity Counterscreen for Hit Validation. 1,400 compounds, 2% hits. shares compounds with Nrf2 block. A549 ARE-Fluc cells, cytotoxicity counterscreen. AID 720523, 2013. Potency, µM (series often up to 46.1 µM), for inactives: at the top dose activity change, negative = cytotoxicity, most hits filed as inhibitors;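 further: potency means the concentration at half of the fitted maximal effect; cells exposed to compounds for 18 to 24 hours; on the % scale 0 is the no-effect control and ±100 the full control effect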
Nrf2 ARE inh – Nrf2 qHTS screen for inhibitors: Nrf2 A549 ARE-Fluc Confirmation Assay for Hit Validation | shares compounds with Nrf2 block | A549 ARE-firefly luciferase reporter, luminescence | 1,400 compounds, 74% hits | Potency, µM (highest dose often 46.1 µM), for the others: top-dose activity change, negative = inhibition, most hits filed as inhibitors | AID 720524, 2013; further: potency means the concentration at half of the fitted maximal effect; on the % scale 0 is the no-effect control and ±100 the full control effect; nearly all actives have a fitted effect of over 65% in size
* = called active by the depositor; [ ] = another dose, or the depositor's remark. Unless noted, the call rests on the fitted dose curve; in most records, active means well fitted curve in the direction sought with a large enough effect; inconclusive means small, poorly fitted or top-dose-only effect, or another doubt; inactive means no such curve, though single readings can be large; an effect the other way counts as inactive or inconclusive.

`CC(CCCC(C)(C)O)NC(=O)c1cc(COc2ccc3ncccc3c2)on1` (stereo unspecified) gave Nrf2 block 5.2µM*, Apoferritin bind -15%, A549 tox-1 inconclusive, Nrf2 activator 3%, mIDH1 inhibitor 4%, Giardia kill 1, FLuc enzyme inh -11%, A549 tox-2 -4% and Nrf2 ARE inh 6.5µM*.
COc1ccc(-c2ccc(C3C4C=CCC(C)C4C(=O)N3Cc3ccccc3)c(F)c2)cc1 (stereo unspecified) was read as Nrf2 block inconclusive, Apoferritin bind 120%, A549 tox-1 -8% and Giardia kill 3.
For CCOc1ccccc1CNC(=O)CN1C(=O)c2cccnc2Oc2ccc(Cl)cc21 the results were Nrf2 block inconclusive, Apoferritin bind inconclusive, A549 tox-1 -7%, Nrf2 activator 5% and mIDH1 inhibitor -9%.
Cc1ccc(-c2c[n+]3c(n2-c2ccccc2)CCC3)cc1 was read as Nrf2 block 6.5µM*, Apoferritin bind 4%, A549 tox-1 -10%, Nrf2 activator 2%, mIDH1 inhibitor 12%, Giardia kill 2, FLuc enzyme inh 2%, A549 tox-2 -5% and Nrf2 ARE inh 13µM*.
For COc1ccc(-c2oc3c(c2-c2cnc(OC)nc2)C(O)CC3)cc1 (stereo unspecified) the results were Nrf2 activator -1%.
For Cc1cc2c(cc1C)N(C(=O)CCl)CC(=O)N2 the results were Nrf2 activator inconclusive and mIDH1 inhibitor -10%.
For O=C(CCc1nc(-c2ccc(Cl)cc2)no1)NC1CCCC1 the results were Nrf2 block inconclusive, Apoferritin bind -1%, A549 tox-1 1%, Nrf2 activator -1%, mIDH1 inhibitor -7% and Giardia kill 5.
Screening CC(C)=NO[C@@H](C)CN1CCCc2nc(C)c(C)cc21 returned Apoferritin bind 73%[15.3 µM].
Screening CN(c1ccccc1)c1nc(C#N)nc(N2CCOCC2)n1 returned Nrf2 block 8.2µM*, A549 tox-1 -8%, Giardia kill 4, FLuc enzyme inh -23%, A549 tox-2 -12% and Nrf2 ARE inh inconclusive.
COc1ccc(CNC(=O)Cc2c(C)c3c(cc(C)c4c(C)coc43)oc2=O)cc1OC was read as Nrf2 block 4%, Apoferritin bind -9%, A549 tox-1 -15%, Nrf2 activator -1% and mIDH1 inhibitor -11%.
